Bioassay records (PubChem)
An excerpt weighted towards active compounds, which were near 2% of everything screened.
sPLA2-III inh – Blocks human group III sPLA2 activity. inhibition, % at 12.2 µM. 370,000 tested, 0.56% active. Q9NZ20. QFRET BODIPY PC-A2 liposome hydrolysis, fluorescence;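 active means inhibition above mean plus 3 SD of compounds lying within the high and low control bounds, cut at about 19% in these data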;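 further: 0% = median of test compound wells and 100% = no enzyme DMSO wells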
Target sequence (Q9NZ20 whole entry, looked up): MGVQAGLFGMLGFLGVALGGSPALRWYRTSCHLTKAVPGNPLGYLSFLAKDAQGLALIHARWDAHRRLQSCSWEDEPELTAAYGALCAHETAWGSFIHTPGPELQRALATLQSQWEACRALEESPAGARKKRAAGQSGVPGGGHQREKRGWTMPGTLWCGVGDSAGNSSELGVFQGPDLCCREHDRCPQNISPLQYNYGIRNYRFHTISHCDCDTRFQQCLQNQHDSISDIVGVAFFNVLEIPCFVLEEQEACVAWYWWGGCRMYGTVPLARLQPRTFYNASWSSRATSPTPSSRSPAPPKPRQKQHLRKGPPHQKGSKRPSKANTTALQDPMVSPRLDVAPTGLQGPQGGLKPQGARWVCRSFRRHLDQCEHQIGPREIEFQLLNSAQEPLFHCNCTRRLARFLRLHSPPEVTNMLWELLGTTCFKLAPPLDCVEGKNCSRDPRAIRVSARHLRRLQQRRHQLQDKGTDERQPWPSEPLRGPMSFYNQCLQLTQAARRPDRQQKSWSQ
Neddylation inh – inhibitors of human cullin neddylation | P61081+Q13564 | TR-FRET cullin neddylation, biochemical | inhibition, % at 25 µM | 360,000 tested, 0.58% active; in the data active means inhibition above about 36%
DAGLB inhibitor – blocks human DAGLB lipase activity; Q8NCG7; HEK293T DAGLB membrane lysate, EnzChek fluorogenic substrate; inhibition, % at 5.17 µM; 340,000 tested, 0.059% active; in the data active means inhibition above about 34%;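 further: 0% = enzyme with vehicle and 100% = wells lacking enzyme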
ARNT TACC3 PPI – disrupts binding between human ARNT and TACC3; AID 623870; 390,000 tested, 0.66% active; AlphaScreen His-ARNT PAS-B/GST-TACC3 binding, luminescence; TACC3 fragment carries E629A point mutation; inhibition, % at 9.99 µM; Q9Y6A5;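 active means mean inhibition of replicates at least 50% and at least half of replicates each reaching 50%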;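 further: 0% = complete ARNT plus TACC3 wells and 100% = ARNT alone without TACC3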
NadD block – inhibitors of Staphylococcus aureus NadD | purified NadD enzyme, colorimetric absorbance read-out | inhibition, % at 20 µM | 360,000 tested, 0.78% active; in the data active means inhibition above about 26%
* hit, by the source's call; / = not tested or not shown.

SMILES | sPLA2-III inh | Neddylation inh | DAGLB inhibitor | ARNT TACC3 PPI | NadD block
COc1ccc(C2Nc3cccc4cccc(c34)N2)cc1Br | -5 | -25 | -1 | -1 | 49*
COc1ccc(CN(C)C[C@H]2OCCCC[C@@H](C)Oc3ccc(NC(=O)c4ccncc4)cc3C(=O)N([C@@H](C)CO)C[C@@H]2C)cc1 | / | / | / | 5 | /
Oc1ccc2ccccc2c1CN1CCOCC1 | 1 | 27 | 1 | 0 | -3
C[C@H]1CN([C@@H](C)CO)C(=O)c2cc(C#CC3CCCCC3)cnc2O[C@@H]1CN(C)S(C)(=O)=O | / | / | / | 0 | /
CCn1c(N2CCC(C)CC2)nc2c1c(=O)n(C)c(=O)n2C | 26* | 1 | -3 | / | 2
O=C(N[C@@H]1CC[C@H](CCNC(=O)C2CCCCC2)O[C@H]1CO)c1ccncc1 | / | / | / | -3 | /
O=C(C[C@@H]1CC[C@@H]2NC[C@@H](O)COC[C@H]2O1)NCCN1CCCC1 | / | / | / | -13 | /
COc1ccc(/C=C/c2ccncc2)cc1OC | 3 | 12 | 1 | -3 | 5
COc1ccccc1-c1cnc2c(c1)C(=O)N([C@@H](C)CO)C[C@@H](C)[C@H](CN(C)C(C)=O)O2 | / | / | / | -5 | /
O=C(N[C@H]1CC[C@H](CCn2cc(C3(O)CCCC3)nn2)O[C@H]1CO)C1CCC1 | / | / | / | -5 | /
COc1cc(/C=N/NC(=O)c2cc3c(ccc4ccccc43)o2)cc(OC)c1O | -19 | 42* | -36 | -3 | -3
CCCCCCSc1cccc(-c2nc3ccc(Cl)cn3c2NCCCC)c1 | 6 | / | 0 | / | 3
O=C(CSc1cccc2cccnc12)Nc1cccc(S(=O)(=O)N2CCOCC2)c1 | -6 | 32 | -1 | 26* | -1
O=C(/C=C/c1ccccc1)Nc1ccc2c(c1)C(=O)NC2=O | -3 | 44* | 0 | -15 | 0
CSC(=S)NN=C(C)c1cccc(C)n1 | 15 | -5 | -2 | 59* | 2
Cc1ccccc1C(=O)NNC(=S)Nc1cccc(C(F)(F)F)c1 | 24* | 4 | 3 | 5 | 2
COc1cccc(/C=C2/NC(=O)N(CC(=O)Nc3ccc(C)cc3)C2=O)c1OCc1cccc(C(=O)O)c1 | 1 | 50* | 0 | -2 | -6
O=C(Nc1ccc(-c2csc(Nc3cccc(C(F)(F)F)c3)n2)cc1)c1ccccc1 | -5 | 1 | 2 | 9 | 14
COc1cc(/C=N/NC(=O)CC#N)cc(Br)c1O | -2 | 26 | -2 | 58* | -2
O=C(Nc1ccc(F)c(F)c1)c1ccc2c(c1)OCO2 | -5 | -11 | -1 | 4 | -3
COc1ccc(NC(=S)N(CCCN2CCN(C)CC2)Cc2cccs2)cc1 | 15 | 1 | -3 | 85* | -3
COCc1cn(CC[C@H]2CC[C@@H](NC(=O)c3ccccc3)[C@@H](CO)O2)nn1 | / | / | / | -15 | /
O=C(C[C@@H]1CC[C@H]2[C@@H](COC[C@@H](O)CN2C(=O)Nc2ccc(Cl)c(Cl)c2)O1)NCc1ccccc1 | / | / | / | 10 | /
CO[C@H]1CN(C)C(=O)c2cc(NS(=O)(=O)CC(F)(F)F)ccc2OC[C@H](C)N(Cc2cccnc2)C[C@H]1C | / | / | / | 1 | /
C(=N\NC(=Nc1ccccc1)c1ccccn1)/c1ccccn1 | 12 | 2 | 3 | 87* | -1
SMILES | sPLA2-III inh | Neddylation inh | DAGLB inhibitor | ARNT TACC3 PPI | NadD block
O=c1c2ccccc2ncn1-c1ccc([N+](=O)[O-])cc1[N+](=O)[O-] | -6 | -46 | -5 | 0 | -2
CCCNC(=O)N(C)C[C@@H]1Oc2ncc(Br)cc2C(=O)N([C@H](C)CO)C[C@H]1C | / | / | / | -3 | /
CCOC(=O)c1c(-c2ccccc2)n(C)c2ccc(O)cc12 | -19 | 42* | -5 | 2 | -4
C[C@H](CO)N1C[C@H](C)[C@@H](CN(C)Cc2cccc(C(=O)O)c2)Oc2cc(C#CCC3CCCC3)ccc2S1(=O)=O | / | / | / | 20 | /
C/C(=N/NC(=O)c1cc2ccccc2cc1O)C1C(=O)c2ccccc2C1=O | 29* | -31 | 26 | -3 | 27
O=C(/C=C1\NC2(CCCC2)Cc2ccccc21)C(=O)N/N=C/c1ccc(O)c(O)c1 | -8 | -13 | 18 | -2 | 38*
Cc1cc(/C=N/NC(=O)c2cccc(N(C)C)c2)c(C)n1-c1cc(C(=O)O)cc(C(=O)O)c1 | / | 39* | -1 | 12 | 7
CCOc1ccc(CCN2C(=S)N([C@@H](Cc3ccc(O)cc3)CN3CCC[C@@H]3CN3C(=S)NC[C@@H]3Cc3ccccc3)C[C@@H]2CC(C)C)cc1 | -11 | -2 | / | / | 26
O=C1c2ccc(Cl)cc2S(=O)(=O)c2cccc(C(=O)N3CCN(c4ccc(Cl)cn4)CC3)c21 | 7 | -61 | 3 | -3 | 22
COc1ccc2oc(C(=O)OCC(=O)Nc3ccc(OC)c(S(N)(=O)=O)c3)c(C)c2c1 | -10 | 53* | -2 | -1 | 15
CCSc1nnc(NC(=O)CSc2nncc(=O)n2N)s1 | -2 | 6 | 0 | 70* | 0
O=C(/C=C/c1ccc(F)cc1)NC(=S)NNC(=O)c1cnccn1 | 11 | 65* | 3 | 64* | 1
COc1ccc(C(=O)Nc2nnc(C3=COCCO3)o2)cc1 | 3 | 0 | 0 | 58* | 3
Cc1[nH]c2ccc(C(=O)NCCCN3CCCC3)cc2c1C | 10 | 0 | 0 | 0 | 4
CC(C)C(=O)Nc1ccc2c(c1)C(=O)N(C)[C@H]1CC[C@@H](CC(=O)N[C@H](C)c3ccccc3)O[C@@H]1CO2 | / | / | / | -11 | /
S=c1[nH]c2cnc(Cl)nc2[nH]1 | 1 | 3 | -2 | 4 | 1
CN([C@@H](Cc1ccc(OS(=O)(=O)c2cccc3cnccc23)cc1)C(=O)N1CCN(c2ccccc2)CC1)S(=O)(=O)c1cccc2cnccc12 | / | -29 | 1 | 3 | 32*
CNC(=S)NCCc1ccccc1 | 15 | -3 | -1 | -2 | -2
COc1ccccc1-n1c(SCC(=O)O)nc2c(sc(=S)n2-c2ccc(Cl)c(C)c2)c1=O | -32 | -4 | 9 | -8 | 4
COc1cc(CCNC2=CC(=O)c3ncccc3C2=O)ccc1O | 1 | -100 | -1 | 37* | 4
Cc1c(CC(=O)N[C@@H](C)C(=O)O)c(=O)oc2cc3occ(-c4ccccc4)c3cc12 | -11 | 19 | -1 | 48* | -2
CCN1CCN(Cc2ccc(NC(=O)c3cc(NC(=O)c4cc(-c5ccc(OC)cc5)n[nH]4)cc(OC)c3)cc2C(F)(F)F)CC1 | -18 | 4 | -4 | 5 | 13
COc1cc(OC)c2c(O)c3c(c(-c4c5c(c(O)c6c(OC)cc(OC)cc46)CO[C@@H](C)[C@H]5O)c2c1)[C@H](O)[C@H](C)OC3 | / | 0 | 28 | 8 | 50*
CCC(=O)N(C)C[C@@H]1Oc2cc(C#Cc3ccncc3)ccc2S(=O)(=O)N([C@@H](C)CO)C[C@@H]1C | / | / | / | -4 | /
